Potency data for nine compounds are collected here from PubChem BioAssay AID1345085 (National Center for Advancing Translational Sciences (NCATS), 2018).

Molecules are shown by their SMILES. Inconclusive results are not listed. Where a call stands in place of a potency, no number is given. Activity calls are given as the source filed them. The call rests on the fitted dose curve; in most records, active means well fitted cell-killing curve with a large enough effect; inconclusive means small, poorly fitted or top-dose-only effect, or effect the other way; inactive means no such curve, though single readings can be large or run the other way.
Potency means the concentration at half of the fitted maximal effect.

The subject of the assay is CAOV3. The assay can be described thus: Confirmatory qHTS for gynecologic anti-cancer compounds from libraries of approved drugs and bioactive compounds. Further: nearly all actives have a fitted effect of over 55% in size. The following applies: gynecologic cancer cell panel viability, ATPlite luminescence, 48 h; series mostly up to 57.6 µM. Put shortly:
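Seeding 1,000 cells per well preceded overnight (16 h) attachment, after which 48 h drug treatment across 57.5 uM–0.977 nM (11 points) was applied. Remaining cellular ATP, detected by ATPlite luminescence, defined IC50.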
For the compound `CCC(=O)O[C@H]1CC[C@H]2[C@@H]3CCC4=CC(=O)CC[C@]4(C)[C@H]3CC[C@]12C`, the Potency entry is “inactive”.

As to `CCN1CCN(C(=O)Cc2ccc(Nc3ncc(F)c(Nc4ccc(C(=O)Nc5ccccc5Cl)cc4)n3)cc2)CC1`, the Potency result is “inactive”.

Consider `C[C@]12CC[C@H]3[C@@H](CCC4=CC(=O)CC[C@@H]43)[C@@H]1CC[C@@H]2OC(=O)CCc1ccccc1`, for which the Potency entry was “inactive”.

Turning to `CCNC(=O)C[C@@H]1N=C(c2ccc(Cl)cc2)c2cc(OC)ccc2-n2c(C)nnc21`, the Potency was 1220 nM (active).

As to `O=C(O)Cc1ccccc1`, the Potency result was “inactive”.

`CCOc1ccccc1-n1c(C(C)N2CCN(C(=O)COc3ccc(Cl)cc3)CC2)nc2ccccc2c1=O` (centres undefined): the Potency result is “inactive”.

Take `C/C=C(/C)C(=O)O[C@H]1C(C)=C2[C@H]([C@@H]1OC(=O)CCCCCCC)[C@@](C)(OC(C)=O)C[C@H](OC(=O)CCC)[C@@]1(O)[C@H]2OC(=O)[C@@]1(C)O`: the Potency was 9680 nM (active).

For `C=C(C)[C@H]1Cc2c(ccc3c2O[C@@H]2COc4cc(OC)c(OC)cc4[C@@H]2C3=O)O1`, the Potency entry is “inactive”.

As to `C[C@H]1CCC/C=C/C2C[C@H](O)C[C@H]2[C@H](O)/C=C/C(=O)O1` (some centres undefined), the Potency is 306 nM (active).
